Assay [1] in a line: Quantitative High-Throughput drug screen in 47 multiple myeloma cell lines against the NCATS MIPE library collection: MOLP8_DSMZ cell viability assay (AID 1918977). Note: nearly all actives have a fitted effect of over 45% in size. Note: potency is the fitted concentration of half-maximal effect. An excerpt:
(§1) PI: Beverly A. Mock Ph.D.
(§2) Laboratory of Cancer Biology and Genetics,
(§3) Center for Cancer Research, National Cancer Institute,
(§4) National Institute of Health, Bethesda, Maryland
(§5) Drug resistance and disease progression are common in multiple myeloma (MM) patients, underscoring the need for new therapeutic combinations. […] We hypothesized that effective combinations would reduce MYC expression and enhance p16 activity. […] These preclinical data identify potentially useful drug combinations for evaluation in drug-resistant MM and reveal potential mechanisms of combined drug sensitivity.
(§6) Described herein is the primary MIPE qHTS used to cherrypick compounds. Validated compounds were then further tested for potential synergistic activiy.
(§7) [1] Peat TJ, Gaikwad SM, Dubois W, Gyabaah-Kessie N, Zhang S, Gorjifard S, Phyo Z, Andres M, Hughitt VK, Simpson RM, Miller MA, Girvin AT, Taylor A, Williams D, D'Antonio N, Zhang Y, Rajagopalan A, Flietner E, Wilson K, Zhang X, Shinn P, Klumpp-Thomas C, McKnight C, Itkin Z, Chen L, Kazandijian D, Zhang J, Michalowski AM, Simmons JK, Keats J, Thomas CJ, Mock BA. Drug combinations identified by high-throughput screening promote cell cycle transition and upregulate Smad pathways in myeloma. Cancer Lett. 2023 Aug 1;568:216284. doi: 10.1016/j.canlet.2023.216284. Epub 2023 Jun 24. PMID: 37356470; PMCID: PMC10408729.
(§8) SEQUENCE No. (e.g., 1, 2, 3, etc.); […] (e.g., Cells, Incubation, Reagent, etc.); VALUE and DESCRIPTION.
(§9) 1; Cells; 5 uL; white, solid bottom 1536-well Greiner assay plate.
(§10) 2; Compounds; 23 nL; Kalypsis pin tool (Wako USA) equipped with a 1536-well pin head to transfer to the assay plates.
(§11) 3; Incubation; 48 hours; 37C incubation.
(§12) 4; Reagent;5uL; CellTiter Glo (Promega).
(§13) 5; Detector; 425V; Luminescence; Viewlux PerkinElmer. […]
(§14) 1. […] Briefly, the corresponding myeloma cell lines were screened in 1,536-well plates with 500 cells, 5-uL per well for inhibition of cell viability (assessed by measuring ATP levels with CellTiterGlo). […]
(§15) 5. Signal was measured as median relative luminescence units on a ViewLux (PerkinElmer) multiplate reader. […]

Assay [2] is described as follows: Quantitative High-Throughput drug screen in 47 multiple myeloma cell lines against the NCATS MIPE library collection: MM1S_ATCC cell viability assay (AID 1918980). Note: potency is the fitted concentration of half-maximal effect; nearly all actives have a fitted effect of over 45% in size. As to conditions: MM1S myeloma viability, CellTiter-Glo ATP luminescence, 48 h. In a few lines:
(§16)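 ATP-based CellTiter-Glo luminescence after 48 h drug exposure (37 °C, 5% CO2) of 500 myeloma cells per well. DMSO-only wells set 100% viability, media-only wells 0%; MIPE 4.0 library added by pin tool.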

Assay [3] is described as follows: Quantitative High-Throughput drug screen in 47 multiple myeloma cell lines against the NCATS MIPE library collection: MM1R_ATCC cell viability assay (AID 1918981). Note: nearly all actives have a fitted effect of over 35% in size. Note: potency is the fitted concentration of half-maximal effect.
Text: as §1, §2, §3, §4, §5, §6, §7, §8, §9, §10, §11, §12
5; Detector; 425V; Luminescence; Viewlux PerkinElmer.
NOTES (numbers refer to Sequence numbers above)
1. The cell-based screening methods employed in this study were like those previously published. Briefly, the corresponding myeloma cell lines were screened in 1,536-well plates with 500 cells, 5-uL per well for inhibition of cell viability (assessed by measuring ATP levels with CellTiterGlo).
2. NCATS MIPE 4.0 library of approved and investigational drugs were added using the Kalypsis pin tool. Wells treated with DMSO only for 100% viability and media only for 0% viability were used as controls.
3. The assay plates were covered and incubated for 48 hours in a 37C, 5% CO2 incubator with controlled humidity.
4. After 48 hours, CellTilter-GloTM luminescent substrate mix (Promega) reagent was added to the assay plate and plates we incubated for 5 min at room temperature.
5. Signal was measured as median relative luminescence units on a ViewLux (PerkinElmer) multiplate reader.
[1] […]

Assay [4] is described as follows: Quantitative High-Throughput drug screen in 47 multiple myeloma cell lines against the NCATS MIPE library collection: MMM1_PLB cell viability assay (AID 1918976). Note: nearly all actives have a fitted effect of over 35% in size. Note: potency is the fitted concentration of half-maximal effect.
Text: as §1, §2, §3, §4, §5, §6, §7, §8, §9, §10, §11, §12, §13, §14, §15

Assay [5] in a line: Quantitative High-Throughput drug screen in 47 multiple myeloma cell lines against the NCATS MIPE library collection: NCIH929_DSMZ cell viability assay (AID 1918978). Note: nearly all actives have a fitted effect of over 35% in size. Note: potency is the fitted concentration of half-maximal effect.
Text: as §1, §2, §3, §4, §5, §6, §7, §8, §9, §10, §11, §12, §13, §14, §15

Assay [6] in a line: Quantitative High-Throughput drug screen in 47 multiple myeloma cell lines against the NCATS MIPE library collection: OCIMY1_PLB cell viability assay (AID 1918979). Note: series mostly up to about 46 µM; nearly all actives have a fitted effect of over 35% in size. The procedure, abridged: as §16
Assay [7] is described as follows: Quantitative High-Throughput drug screen in 47 multiple myeloma cell lines against the NCATS MIPE library collection: LP1_DSMZ cell viability assay (AID 1918982). Note: nearly all actives have a fitted effect of over 35% in size. Note: potency is the fitted concentration of half-maximal effect.
Text: as §1, §2, §3, §4, §5, §6, §7, §8, §9, §10, §11, §12, §13, §14, §15

A short description of assay [8]: Quantitative High-Throughput drug screen in 47 multiple myeloma cell lines against the NCATS MIPE library collection: L363_DSMZ cell viability assay (AID 1918984). Note: nearly all actives have a fitted effect of over 40% in size. Note: potency is the fitted concentration of half-maximal effect.
Text: as §1, §2, §3, §4, §5, §6, §7, §8, §9, §10, §11, §12, §13, §14, §15

The nature of assay [9]: Quantitative High-Throughput drug screen in 47 multiple myeloma cell lines against the NCATS MIPE library collection: KMS34_JCRB cell viability assay (AID 1918985). Note: nearly all actives have a fitted effect of over 40% in size. Note: potency is the fitted concentration of half-maximal effect. The procedure, abridged:
as §16

A short description of assay [10]: Quantitative High-Throughput drug screen in 47 multiple myeloma cell lines against the NCATS MIPE library collection: KMS28PE_JCRB cell viability assay (AID 1918983). As to conditions: KMS28PE multiple myeloma viability, CellTiter-Glo ATP, 48 h. The procedure, abridged: as §16

We go through four compounds from PubChem BioAssay (NCATS).

Structures are written as SMILES. Results filed as inconclusive are left out. Activity calls are given as the source filed them. Calls come from the whole dose curve; as a rule, active = well fitted curve in the direction sought with a large enough effect; inconclusive = small, poorly fitted or top-dose-only effect, or another doubt; inactive = no such curve, though single readings can be large; an effect the other way counts as inactive or inconclusive.

Regarding `COc1ccc(C(=O)N2CCCC2=O)cc1`, the Potency result in assay [1] and in [3] was “inactive” each time. The Potency in [2] is 0.296 µM (active).

With `COC(=O)C1=CCCN(C)C1`, the Potency in [4] was 1.05 µM (active). Also, the Potency entry in assay [5], in assay [3], in assay [7], in assay [8] and in [9] was “inactive” in each case. In assay [6], the compound was called inactive.

`O=C(O)c1nn(Cc2ccc(Cl)cc2Cl)c2ccccc12`: the Potency entry in assay [4], in assay [1], in assay [5], in [3], in assay [7] and in assay [8] was “inactive” each time. Besides, the Potency result in assay [9] is “inactive”.

`C[C@@H]1C[C@@H]([C@H](O)CC2CC(=O)NC(=O)C2)C(=O)[C@@H](C)C1`: the Potency is 0.662 µM (active) in assay [4]; 0.296 µM (active) in assay [1]; 1.87 µM (active) in [5]; 4.18 µM (active) in assay [2]; 1.66 µM (active) in assay [3]; 0.118 µM (active) in assay [7]. The Potency is 1.18 µM (active) in assay [10], 0.743 µM (active) in assay [8] and 0.118 µM (active) in assay [9].
